PubChem BioAssay AID1025 (Sanford-Burnham Center for Chemical Genomics, 2008)
Screen size: about 96,000 compounds; fewer than 10 were called active.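 How the source made its calls: active means activation factor of at least 2 at 5 µM in the primary screen; inactive means the rest.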 Not all results are given here.

Each compound was assayed against Cytochrome P450 2C19 (Homo sapiens) (UniProt P33261) (assay: human CYP2C19 activators, primary screen, biochemical, luminescence (AID 1025;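 further: 0 = wells with 2.5 mM tranylcypromine and 1 = vehicle-only wells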)). Details: recombinant CYP2C19, luciferin-H EGE luminescence; at 5 µM; active compounds read high; 0 = fully inhibited enzyme, 1 = untreated enzyme.
Sequence of Cytochrome P450 2C19 (Homo sapiens) (P33261 whole entry, looked up): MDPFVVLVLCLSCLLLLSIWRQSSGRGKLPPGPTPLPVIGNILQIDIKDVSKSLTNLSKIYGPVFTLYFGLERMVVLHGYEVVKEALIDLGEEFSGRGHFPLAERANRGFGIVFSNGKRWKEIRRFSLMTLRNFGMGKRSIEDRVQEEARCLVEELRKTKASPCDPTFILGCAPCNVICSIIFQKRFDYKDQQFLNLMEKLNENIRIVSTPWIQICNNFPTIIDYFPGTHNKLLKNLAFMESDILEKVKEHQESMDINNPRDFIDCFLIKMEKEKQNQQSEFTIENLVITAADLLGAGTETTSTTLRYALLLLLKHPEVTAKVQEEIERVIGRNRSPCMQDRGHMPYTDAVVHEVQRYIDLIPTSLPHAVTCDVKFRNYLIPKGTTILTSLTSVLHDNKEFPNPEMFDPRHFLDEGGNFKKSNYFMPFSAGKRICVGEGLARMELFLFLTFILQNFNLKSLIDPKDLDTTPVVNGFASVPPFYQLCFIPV

Activation factor, inactive:
CCc1ccc(CNC(=O)C2CCCN(c3nc4ccccc4o3)C2)cc1 (stereo not drawn) 0.3
CCn1cc(C(=O)N/N=C(/C)c2ccc(F)cc2)c(=O)c2cc(F)c(N3CCCC3)cc21 0.6
O=C(Nc1cccc(-c2nc3ncccc3o2)c1)c1ccco1 0.9
COc1ccccc1NC(=O)[C@H](COCc1ccccc1)NC(=O)OC(C)(C)C 0.5
CN=C1SC(CC(=O)Nc2ccc(C(=O)O)cc2)C(=O)N1C (stereo not drawn) 1
O=C(c1ccco1)N1CCN(C(=O)C2CCCN(S(=O)(=O)c3cccc4nsnc34)C2)CC1 (stereo not drawn) 1
COc1ccc(NC(=O)Cn2c(-c3ccc(OC)cc3)cn(-c3ccc(C)cc3)c2=O)cc1 1
O=C(N/N=C/c1ccc(O)cc1)/C(=C/c1ccc([N+](=O)[O-])cc1)NC(=O)c1ccccc1 0.9
CSc1ccc(C#N)cc1NC(=O)c1cccc(Cl)c1 0.8
Cc1ccc(S(=O)(=O)N(CC(=O)NCCSC2CCCCC2)c2ccccc2F)cc1 1
CC(c1ccco1)N(C(=O)COc1ccccc1[N+](=O)[O-])c1ccccn1 (stereo not drawn) 0.6
C=CCn1c(SCC(=O)NCc2ccccc2)nnc1-c1cc(Br)ccc1O 0.1
O=C(Nc1nccs1)c1cc(S(=O)(=O)N2CCOCC2)c(Cl)cc1Cl 0.9
CC(C)CCOc1ccc(C(=O)C[N+]2(C)CCOCC2)cc1 0.9
O=C(N/N=C/C=C/c1ccccc1)C1CC1(c1ccccc1)c1ccccc1 (stereo not drawn) 1.2
COCCNC(=O)COc1ccccc1C 1
COc1ccccc1NC(=O)COc1ccc(C(=O)OCC(=O)N(C(C)C)C(C)C)cc1OC 0.4
CCCN1Cc2cccc(C(=O)Nc3ccc(S(=O)(=O)N4CCCCCC4)cc3)c2C1=O 0.8
Cc1cccc(C)c1-n1c(C)cc(/C=C2\C(=O)NN(c3ccccc3)C2=O)c1C 0.6
Cc1ccc(SCCC(=O)OCC(=O)Nc2ncc(Cl)cc2Cl)cc1 0.8
COc1ccc(NCc2nnc(SCc3ccccc3)n2-c2ccc(OC)cc2)cc1 0.1
COc1ccc(-c2cc3nc(C)c(CCC(=O)NC(C)CCc4ccco4)c(C)n3n2)c(OC)c1 (stereo not drawn) 0.7
O=C(COc1cc(Cl)c(Cl)cc1Cl)NC(=O)NC1CCCC1 1.1
CCCCCN1CC(O)=C(c2nc(-c3ccc(Cl)cc3)cs2)C1=N 0.9
Cc1ccc(-n2c(SCC(=O)NCc3ccc4c(c3)OCO4)nnc2-c2cccnc2)c(C)c1 0.7
CCCCNC(=O)CSc1nc2ccc(NC(=O)CSc3nnc(COc4ccccc4C)n3C)cc2s1 0.8
CSc1nc2ccccc2cc1/C=C(\C#N)c1ccc(Cl)cc1Cl 0.9
Cc1nnc(SCC(=O)Nc2ncc3c(n2)CC(C)(C)CC3=O)s1 1
O=C(Nc1ccc2c(c1)OCCO2)C(c1ccc(F)cc1)N1CCCCC1 (stereo not drawn) 0.4
COc1cc(C2C(C(=O)OCCC#N)=C(C)NC3=C2S(=O)(=O)c2ccccc23)cc(OC)c1OC (stereo not drawn) 0.8
CCCCN1C(=O)CC(N2CCOCC2)C1=O (stereo not drawn) 1
O=c1c2ccccc2nc2n1C1(CCCCC1)Cc1ccccc1-2 0.3
Cc1ccc(OCc2nnc(NC(=O)OCC(C)C)s2)cc1 0.9
Cc1csc(=NC(=O)c2ccccc2)n1CCO 0.5
CSC1=N/C(=C\c2ccc3c(c2)OCO3)C(=O)S1 1
CC(C)(C)c1cc2cccnc2n1Cc1cccc(F)c1 0.9
CCNC(=S)Nc1cccc(Cl)c1C 0.5
CN1CCN(c2ccc([N+](=O)[O-])c(Sc3nc4ccccc4[nH]3)c2)CC1 0.7
CC/C(C)=N/Nc1nc2sc3c(c2c(=O)[nH]1)CC(C)(C)OC3 0.6
CCC(=O)Nc1ccc(C(=O)Nc2cccc(OC)c2)cc1 1
C=CCn1c(SCC(=O)c2c(N)n(C)c(=O)n(C)c2=O)nc2sc(CC)cc2c1=O 1
COc1ccc(-c2nc3ccccc3n2CCC(C)C)cc1OC 0.4
CC(C)Oc1ccc(C(=O)NC(C)(C)CO)cc1 1
COc1ccc(C(=O)Nc2ncc3c(n2)-c2ccccc2CC3)cc1 0.9
O=C(Nc1cccc2ccccc12)c1onc2c1CCCC2 0.9
FC(F)(F)c1ccc2nnc(-c3c(Cl)cccc3Cl)n2c1 0.7
Cc1cc(C(=O)OCC(=O)Nc2ccc(F)c(F)c2)c(C)o1 0.1
Cc1nnc(SCC(=O)NC(=O)NC2CCCC2)n1N 1
Cc1ccc(-c2csc(N(Cc3ccco3)C(=O)c3cccs3)n2)cc1 0.3
O=C(c1ccccc1Oc1ccccc1)N1CCN(c2ccc(F)cc2)CC1 0.1
O=C1N=C(N2CCCC2)S/C1=C\c1cccc(Br)c1 0.4
Cc1noc(C)c1COC(=O)c1cc2ccccc2cc1O 0.1
Cc1nnc(OCC(=O)NCCC2=CCCCC2)c2ccccc12 0.4
CCOCCCNC(=O)C(NC(=O)CNC(=O)c1ccccc1)c1ccc(C)cc1 (stereo not drawn) 1.1
Nn1c(SCC(=O)NC2CCCC2)nnc1-c1ccccc1F 0.8
CCN(CC)Cc1csc2ccc(Br)cc12 0.9
CN(C)c1ccc(CNC2C3CC4CC(C3)CC2C4)cc1 (stereo not drawn) 0.2
FC(F)(F)c1cccc(-c2cc3ccccc3nc2N2CCCC2)c1 0.8
COc1ccc2[nH]c(=O)c(CNc3ccc(C)c(C)c3)cc2c1 0.8
Cn1nc(C(F)(F)F)c(C(=O)Nc2cccc(C(F)(F)F)c2)c1SCc1ccc(Cl)cc1 0.1
Cc1ccc(/C=N\n2c(-c3ccccc3)n[nH]c2=S)s1 1
CCCCCCOc1ccc(OC(=O)c2cccnc2)cc1 0.8
O=S(=O)(c1cnccc1N1CCN(/N=C/c2ccc(Br)cc2)CC1)N1CCCCC1 1.1
CCC(C)NC(=O)c1c(N)n(/N=C/c2cccs2)c2nc3ccccc3nc12 (stereo not drawn) 0.9
Cc1ccc(C(=O)N2CCN(C(=O)N3CCOCC3)CC2)cc1 0.9
Cc1cccc(NC(=O)/C(=C\c2ccco2)NC(=O)c2ccccc2)c1 0.9
CC(C)Oc1ccc(CCc2n[nH]c(=S)n2Cc2ccccc2)cc1 0.8
CCOC(=O)/C(=C\c1ccc([N+](=O)[O-])cc1)C(=O)c1cc(C(C)=O)c(Nc2ccccc2)s1 0.4
CCOc1cccc(SCc2noc(C(=O)NC(C)C)c2C(=O)O)c1 0.9
Cc1cccc(C(=O)NCCCN2CCCC2=O)c1 0.8
COc1ccc(C(=O)NNC(=O)c2cnccn2)cc1[N+](=O)[O-] 0.9
Cc1cc(=O)[nH]c(SCc2cccc(F)c2)n1 0.9
COc1ccc(NC(=O)/C(Cl)=C(/Cl)S(=O)Cc2ccc(C)cc2)cn1 (stereo not drawn) 0.7
COc1ccc(/C=C2\CCCC3C2=NN(C(=O)c2scnc2C)C3c2ccc(OC)cc2)cc1 (stereo not drawn) 0.7
Cc1ccccc1-n1nc(C)c2cc(C(=O)NC3CC3)sc21 0.4
Cc1onc(-c2c(Cl)cccc2Cl)c1C(=O)c1c[nH]c(C(=O)NC2CC2)c1 1
Cc1cccc(C(=O)Nc2ccc(C(=O)/C=C/c3cccs3)cc2)c1 1
CCOc1ccc(S(=O)(=O)NCCSc2ccccc2)cc1 0
CN(C)S(=O)(=O)c1ccc(N2CCCC2)c(C(=O)NCc2ccccc2)c1 0.4
COc1ccc(C(=O)Nc2nc(-c3ccc(OC)cc3)c(-c3ccc([N+](=O)[O-])cc3)s2)cc1 0.9
Cc1nn(Cc2ccccc2Cl)c(C)c1NC(=O)Cn1nc([N+](=O)[O-])c(Cl)c1C 1
COC(=O)Nc1sc2nc(C)cc(C)c2c1-n1cccc1 0.8
CCCc1nnc(NC(=O)c2cccs2)s1 0.9
O=C1Nc2ccc(Br)cc2/C1=N/N=C/C1=C(N2CCOCC2)C(=C\c2ccccc2)/CC1 1
O=C(N/N=C\c1cccc(Br)c1)c1ccccc1-n1cccc1 0.3
CC(=O)N1Cc2ccccc2CC1C(=O)O (stereo not drawn) 1.2
O=C(c1cccc(N2CCCC2=O)c1)N1CCOCC1 1.1
Cc1nn(CCOc2ccccc2)c(=O)n1-c1ccccc1F 0.5
O=C(NCc1ccccc1)[C@@H]1CSC2c3ccccc3C(=O)N21 (stereo partly drawn) 0.2
N=c1ccn(CC(=O)NC(N)=O)c2ccccc12 1.1
CCC(=O)c1c[nH]c(C(=O)NCC2CCCO2)c1 (stereo not drawn) 1
COc1ccc(Nc2nc(Cl)nc(NCc3ccco3)n2)cc1 1
CN(C)/C=C/C(=O)c1ccccc1F 1.1
C=CCn1c(Cn2nnc3ccccc32)nnc1SCC(=O)N/N=C/c1cc(Br)cc(OC)c1O 0.8
COC(=O)CCSc1cc([N+](=O)[O-])cc2c1c(C1OCCS1)nn2-c1ccccc1 (stereo not drawn) 0.9
NC(=O)c1nsc(C(=O)N(CC(=O)NCc2ccc(F)cc2)Cc2ccco2)c1N 0.8
CCNC(=O)NC(=O)C(C)OC(=O)c1cc(S(=O)(=O)N2CCCCCC2)ccc1OC (stereo not drawn) 0.3
CCOC(=O)c1c(-c2ccccc2)csc1NC(=S)NC(=O)c1ccccc1 1.1
